This is a sample that favours compounds with a hit; in the whole collection about 15% have one here.
SARS PLpro yeast – qHTS of Yeast-based Assay for SARS-CoV PLP; S. cerevisiae expressing SARS-CoV PLpro, growth rescue; Potency, µM (top dose mostly 32.9 µM), usual class: activators; actives 0.19% (n = 330,000); calls by dose curve; note: nearly all actives have a fitted effect of over 55% in size
Pf growth 48h – Primary qHTS for delayed death inhibitors of the malarial parasite plastid, 48 hour incubation. P. falciparum luciferase growth in erythrocytes, 48 h. Potency, µM (top dose mostly 28.7 µM), hits mostly inhibitors. actives 5.9% (n = 310,000). AID 504832, 2011
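A one-generation exposure of luciferase-tagged malaria parasites in RPMI 1640/Albumax erythrocyte culture, 37 C and 5% CO2. Inhibition is inferred from decreased luminescence after adding detection reagent.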
Pf growth 96h – Primary qHTS for delayed death inhibitors of the malarial parasite plastid, 96 hour incubation; P. falciparum luciferase reporter growth, 96 h; Potency, µM (doses to about 28.7 µM), actives largely listed as inhibitors; actives 6.9% (n = 320,000); AID 504834, 2011
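Parasite growth measured via integrated firefly luciferase reporter in P. falciparum. Infected erythrocytes at 2% hematocrit, 0.05% parasitemia final were treated 96 hours at 37 C under 5% CO2, and luminescence was read.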
Sm TGR block – qHTS Assay for the Inhibitors of Schistosoma Mansoni Peroxiredoxins; Schistosoma mansoni thioredoxin glutathione reductase (TGR), Q962Y6; purified TGR, DTNB reduction, TNB absorbance 405 nm; Potency, µM (highest dose often 114 µM), usual class: inhibitors; actives 3% (n = 360,000); AID 485364, 2010; note: nearly all actives have a fitted effect of over 60% in size
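TGR 20 nM + NADPH 100 uM (dispensed conc.), cpd preinc 15 min RT; start with NADPH (500 uM addition) then DTNB (15 mM addition). Kinetic TNB absorbance, 405 nm filter. Four-parameter Hill fit across titration.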
HCMV antiviral – qHTS Assay for inhibitors of the human cytomegalovirus (HCMV) | HFF cells, HCMV-luciferase reporter, 72 h; stronger effect = lower value | activity change, negative = inhibition, % at 57.5 µM | actives 4.5% (n = 410,000) | AID 1259415, 2018; in the data active = activity change below about -60%; inconclusive = no clear call, values can overlap the other calls; inactive = above about -39%
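Screen run at 2 compound doses on HFFs infected with reporter HCMV, MOI 1 PFU/cell. Luciferase activity from cell lysates at 72 h post infection gave inhibition relative to buffer-only and Salinomycin wells.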
HCV inhibitor – qHTS Assay for Inhibitors of Hepatitis C Virus (HCV); Huh7.5.1 HCVcc-Cre infection, luciferase reporter, 44 h; actives 3.4% (n = 340,000); Potency, µM (series often up to 41.8 µM), most hits filed as inhibitors
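Infectious HCVcc-Cre (~0.5 moi) was added to cells just after compound, with cells seeded 4 h earlier at 1,000 per well. Luciferase activity after 44 h culture reported infection; substrate was incubated 15 min at room temperature before reading.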
A number is an active result; i = inactive; ? = inconclusive; nt = no result given; ! = not active in a repeat; [ ] = dose if it differs, or a comment. Unless noted, calls come from the whole dose curve; as a rule, active = well fitted curve in the direction sought with a large enough effect; inconclusive = small, poorly fitted or top-dose-only effect, or another doubt; inactive = no such curve, though single readings can be large; an effect the other way counts as inactive or inconclusive.

SMILES	SARS PLpro yeast	Pf growth 48h	Pf growth 96h	Sm TGR block	HCMV antiviral	HCV inhibitor
COc1ccc(NS(=O)(=O)c2cc(NC(=O)/C=C/c3ccccc3OC)ccc2N2CCCCC2)cc1	i	1µM	1µM	i	i	i
CSc1cccc(NC(=O)CN2CCN(Cc3ccccc3C)S2(=O)=O)c1	nt	nt	nt	i	?	nt
O=C(Nc1c(C(=O)c2ccccc2)oc2ccccc12)c1cc(-c2ccccc2O)n[nH]1	i	1.5µM	0.66µM	i	i	i
CC(OCC(O)CN(C)CCOc1ccccc1)c1ccc(Cl)cc1 (stereo not given)	i	?	12µM	i	i	i
CC(C)CC(=O)C1CCCN(C(=O)c2ccc3oc(Cc4ccccc4)nc3c2)C1 (stereo not given)	i	i	i	i	i	22.4µM
O=S(=O)(c1cc(F)ccc1F)N1CCN(c2ncnc3ccccc23)CC1	i	nt	nt	nt	?	3.16µM
CCOC(=O)C1(C)CCCCN1C(=O)c1cccc(Cl)c1 (stereo not given)	nt	nt	nt	nt	i	nt
O=C(CN1C(=O)NC(c2ccccc2)(c2ccccc2)C1=O)NCc1ccccc1	i	i	?	i	i	i
COc1cc(Br)cc(CN2CCN(C)CC2)c1O	i	i	i	i	i	i
O=C(O)C1Cc2[nH]cnc2C(c2ccccc2O)N1 (stereo not given)	i	i	i	i	i	i
CCC(C)c1ccccc1NC(=O)C(C)NCCN(C)C (stereo not given)	i	i	i	40µM	i	i
CC1CCCCN1CCCNc1ccc(C(CC(N)=O)NC(=O)Cc2cccc3ccccc23)cc1[N+](=O)[O-] (stereo not given)	i	?	2.1µM	i	i	i
O=C(NCc1ccccc1)c1cccc(COc2ccccc2Cl)c1	i	i	i	i	i	?
CCN(CC)S(=O)(=O)c1ccc(N2CCOCC2)c(NC(=O)c2cc(C)cc(C)c2)c1	i	10µM	?	i	i	i
CSCCC(c1nnnn1C1CCCCC1)N1CCC(n2c(=O)[nH]c3ccccc32)CC1 (stereo not given)	nt	nt	nt	nt	-93	nt
COc1ccc(NC(=O)C2CCN(S(=O)(=O)c3c(C)noc3/C=C/N(C)C)CC2)cc1	i	?	i	i	i	i
COc1ccc(/C=C/C(=O)c2cc(F)ccc2OC(=O)c2ccccc2C)cc1OC	i	?	i	i	-86	i
Cc1ccc(Sc2ccc(N3CCC(C(=O)Nc4ccc(Cl)cc4)CC3)nn2)cc1	nt	nt	nt	i	i	nt
CCN(CC)c1ccc(/C=N/NC(=O)c2cccc(S(=O)(=O)N3CCOCC3)c2)c(O)c1	i	10µM	?	i	-75	?
CCOP(=O)(OCC)c1ccc2c(c1)C(=O)c1ccccc1CC2	i	i	4.15µM	i	i	nt
Cc1cc(C)c(S(=O)(=O)c2c(C)cccc2C)c(OCC(C)C)n1	i	12µM	12µM	i	i	?
CCOc1ccc(OCc2ccc(C(=O)NCC3CCCO3)o2)cc1 (stereo not given)	i	i	nt	i	i	i
CC(=O)c1c(C)[nH]c(C(=O)Nc2cccc(S(=O)(=O)N3CCCC3)c2)c1C	i	nt	nt	nt	i	?
CCCC(=O)C1=C(O)C(C(=O)OC)C(C)(C)CC1=NC(C)(C)C (stereo not given)	i	?	nt	i	i	?
O=C(CN1C(=O)NC(c2ccccc2)(c2ccccc2)C1=O)c1c[nH]c2ccccc12	i	11.7µM	i	nt	nt	nt
SMILES	SARS PLpro yeast	Pf growth 48h	Pf growth 96h	Sm TGR block	HCMV antiviral	HCV inhibitor
COc1ccc(OC)c2c1sc(=NC(=O)C(C)C)n2C	i	nt	i	i	i	i
CCc1cccc(OCC2Cn3c(nc4c3c(=O)[nH]c(=O)n4C)O2)c1 (stereo not given)	i	i	12µM	i	i	i
CCN(Cc1ccccc1)C(c1ccc(Cl)cc1)c1nnnn1C(C)(C)C (stereo not given)	i	?	i	i	-97.4	i
COc1oc(C(=O)NC2CCCCC2)c(-c2ccc(Cl)cc2)c1S(=O)(=O)c1ccccc1	nt	nt	nt	nt	-64	?
Cc1cc(C(=O)NNC(=O)c2sccc2C)c(C)o1	i	i	i	i	i	i
Nn1cnnc1N/N=C/c1ccc(Cl)c([N+](=O)[O-])c1	i	?	?	?	i	i
Cc1[nH]nc(-c2ccc(O)c(C)c2O)c1-c1cnn(-c2ccccc2)c1	i	i	nt	i	i	3.98µM
CCOC(=O)c1[nH]c(C)c(C(=O)Nc2cc(Cl)ccc2C)c1C	i	i	i	i	i	1.26µM
CC1CCN(c2c(NCc3ccc(C(=O)NCc4ccco4)cc3)c(=O)c2=O)CC1	i	i	?	i	i	i
COc1ccc(OC)c(NC(=O)C2CCN(S(=O)(=O)c3ccc4c(c3)CC(C)N4C(C)=O)CC2)c1 (stereo not given)	i	?	15µM	i	-86!	i
CCc1ccc(/C=C2\Oc3c(ccc(O)c3CN3CCN(C)CC3)C2=O)cc1	i	?	?	i	i	i
O=c1c2ccccc2nnn1Cc1ccco1	nt	nt	nt	nt	i	nt
Oc1c(C(c2ccccc2)N2CCCCC2)ccc2ccccc12 (stereo not given)	nt	nt	nt	nt	i	nt
Cc1occc1C(=O)N1CCCC(Nc2ccc(F)cc2)C1 (stereo not given)	i	i	i	i	i	i
CCOC(=O)c1ccc(N2C(=O)c3n[nH]c(-c4ccco4)c3C2c2cccc([N+](=O)[O-])c2)cc1 (stereo not given)	i	8.3µM	i	i	i	11µM
S=C(Nc1cccc(Cl)c1)N1CCN(c2ccccn2)CC1	i	i	i	i	i	i
COc1cc(OC)cc(C(=O)O/N=C(\N)c2ccncc2)c1	i	?	?	i	i	i
O=C1CCC(=O)N1CN(Cc1ccco1)CN1C(=O)CCC1=O	i	i	?	i	i	i
CC(=O)NN1C(=O)/C(=C/c2ccc(C(C)C)cc2)SC1=S	i	i	i	i	i	i
FC(F)(F)c1cccc(-c2cnc3ccc(C4CC4)nn23)c1	nt	nt	nt	nt	-82	nt
Cc1csc(N=Cc2ccc([N+](=O)[O-])o2)n1	nt	nt	nt	nt	i	nt
CCN(CC)CCCNC(=O)c1cn(CC(C)C)c(=O)c2c1c1ccccc1n2C	i	i	i	?	i	i
Cc1ccc(Cn2c(=O)n(Cc3ccccc3)c(=O)c3c(C)c(C)sc32)cc1	nt	nt	nt	i	i	nt
COc1ccc(NC(=S)N2CCN(C(=O)c3ccco3)CC2)cc1	i	i	0.465µM	i	i	i

Source: PubChem BioAssay (National Center for Advancing Translational Sciences (NCATS))
